Results with a measured potency or affinity are listed apart. Active and inactive are the calls of the source.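 Rule for the calls: active = compounds lowering cell ATP signal with a fitted half-effect dose at most twice the top valid dose; inconclusive = flat curve with 30 to 70% signal loss, or bad fit; inactive = wrong direction, flat within 30%, or weaker than limit.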

The test is described as follows: HEK293 cell cytotoxicity, dose response, cytotoxicity control, cherry-picks, set 5 (AID 1053117).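 Note: more negative means greater loss of ATP signal and more cytotoxicity.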 The note with it: HEK293T viability, CellTiter-Glo ATP luminescence, 72 h; series mostly up to 26 µM.
With `COc1ccc(Cl)cc1NC(=O)CSc1nc(Nc2ccccc2)nc(N2CCOCC2)n1`, the call was inactive.

For `C[C@H]1CN([C@@H](C)CO)C(=O)c2cccc(NC(=O)Nc3ccc(C(F)(F)F)cc3)c2O[C@H]1CN(C)C(=O)Nc1cccc2ccccc12`, the compound was called inactive.

On to `Cc1ccc(S(=O)(=O)N2CC[C@H]3[C@H](CO)Nc4ccc(-c5cccc(C(=O)N(C)C)c5)cc4[C@H]32)cc1`, for which the outcome was inactive.

As to `O=C(CC1Nc2ccccc2NC1=O)Nc1ccc2c(c1)OCO2` (stereo not drawn), the call was inactive.

With `CC(NC(=O)CSc1ccc(S(=O)(=O)N2CCOCC2)cn1)c1ccc(Cl)cc1Cl` (stereo not drawn), the outcome was inactive.

In the case of `CC(C)NC(=O)N(C)C[C@H]1Oc2ccc(NC(=O)CCN3CCOCC3)cc2C(=O)N([C@H](C)CO)C[C@@H]1C`, the outcome was inactive.

Turning to `COc1ccc(-c2csc(CCn3nc(C)cc3C)n2)cc1OC`, the call was inactive.

Take `Cc1c(NC(=O)c2ccc3nsnc3c2)cccc1[N+](=O)[O-]`: the outcome was inactive.

For the compound `CCCCNC(=O)Nc1nc2ccc(CC)cc2s1`, the compound was classed as inactive.

For `C[C@H](O)C#Cc1ccc2c(c1)O[C@H](CN(C)C)[C@H](C)CN([C@H](C)CO)S2(=O)=O`, the result was inactive.

On to `COCC(=O)Nc1ccc2c(c1)C(=O)N(C)[C@H]1CC[C@@H](CC(=O)NCc3ccccc3Cl)O[C@H]1CO2`, for which the compound was called inactive.

On to `O=C(CCC(=O)c1cccs1)NCc1cccnc1`, for which the outcome was inactive.

With `O=C(CCNS(=O)(=O)c1cccc2nonc12)NC1CCCc2ccccc21` (stereo not drawn), the outcome was inactive.

As to `C[C@@H]1CN([C@H](C)CO)C(=O)c2cc(-c3ccccc3)cnc2O[C@H]1CN(C)C(=O)c1cccc(F)c1`, the outcome was inactive.

Take `CC1CN(C(=O)c2cc3c(=O)n4ccccc4nc3n2C)CC(C)O1` (stereo not drawn): the outcome was inactive.

Consider `C[C@H](O)C#Cc1ccc2c(c1)O[C@H](CN(C)C)[C@@H](C)CN([C@@H](C)CO)S2(=O)=O`, for which the compound was classed as inactive.

As to `COCC(=O)Nc1ccc2c(c1)C(=O)N(C)[C@@H]1CC[C@@H](CC(=O)NCc3ccccc3Cl)O[C@@H]1CO2`, the compound was called inactive.

Turning to `O=C(Nc1cc(Sc2nc3ccccc3s2)cc([N+](=O)[O-])c1)c1ccccc1F`, the compound was called inactive.

With `CC(C)Cc1nnc(NC(=O)CSc2nc(N)cc(=O)[nH]2)s1`, the call was inactive.

For the compound `C[C@@H]1CN([C@H](C)CO)C(=O)c2cccc(NC(=O)Nc3ccc(C(F)(F)F)cc3)c2O[C@H]1CN(C)C(=O)Nc1cccc2ccccc12`, the compound was classed as inactive.

With `CC1(C)Cc2c(C#N)c(SCC(=O)c3ccccc3)nc(N3CCOCC3)c2CS1`, the outcome was inactive.

As to `COc1cccc(S(=O)(=O)N2CC[C@@H]3[C@H]2c2cc(-c4ccc(C#N)cc4)ccc2N[C@@H]3CO)c1`, the result was inactive.

Take `CN(C)C(=O)c1ccc(-c2ccc3c(c2)[C@H]2[C@H](CCN2C(=O)c2ccc(F)cc2)[C@H](CO)N3C)cc1`: the compound was called inactive.

Turning to `Cc1cc(C)n2ncc(C(=O)NCc3ccc(Cl)cc3)c2n1`, the call was inactive.

With `C[C@@H]1CN([C@@H](C)CO)C(=O)c2cc(NC(=O)CCCN(C)C)ccc2O[C@@H]1CN(C)Cc1ccc(-c2ccccc2)cc1`, the compound was called inactive.

For `C[C@H](O)C#Cc1ccc2c(c1)O[C@H](CN(C)C)[C@H](C)CN([C@@H](C)CO)S2(=O)=O`, the outcome was inactive.

As to `C[C@H](O)C#Cc1ccc2c(c1)O[C@H](CN(C)C)[C@@H](C)CN([C@H](C)CO)S2(=O)=O`, the compound was called inactive.

With `N#Cc1ccc(-c2ccc3c(c2)[C@@H]2[C@@H](CCN2S(=O)(=O)c2ccccc2F)[C@H](CO)N3)cc1`, the call was inactive.

In the case of `C[C@H]1CN([C@@H](C)CO)C(=O)c2cc(NC(=O)CCCN(C)C)ccc2O[C@H]1CN(C)Cc1ccc(-c2ccccc2)cc1`, the compound was classed as inactive.

For the compound `O=c1c2cc(N3CCOCC3)ccc2[nH]c(=S)n1Cc1ccc(Cl)cc1`, the compound was classed as inactive.

Take `COCC(=O)Nc1ccc2c(c1)C(=O)N(C)[C@@H]1CC[C@@H](CC(=O)NCc3ccccc3Cl)O[C@H]1CO2`: the compound was called inactive.

Take `O=C(OCC(O)C(O)COC(=O)c1ccccc1)c1ccccc1` (stereo not drawn): the compound was called inactive.

In the case of `O=C(c1cccnc1)N1C[C@@H]2[C@H](c3ccccc31)[C@@H](CO)N2CC1CCCC1`, the result was inactive.
